# Values joined by “and” are separate entries in the source; they are usually repeats but may differ in a detail not shown here. Equal entries are not always repeated. In all, about 16,000 compounds went through this assay and about 2,600 (16%) were called active. About 20% were inconclusive and are not listed. The sample as a whole holds a higher share of actives than the screen did. Unmarked numbers belong to inactive results. Calls come from the whole dose curve; as a rule, active = well fitted curve in the direction sought with a large enough effect; inconclusive = small, poorly fitted or top-dose-only effect, or effect the other way; inactive = no such curve, though single readings can be large or run the other way.
# Target: Cytochrome P450 2D6 (Homo sapiens) (UniProt P10635)
# Test: Cytochrome panel assay with activity outcomes
# Conditions: recombinant CYP, pro-luciferin dealkylation, luminescence, p450-cyp2d6; series mostly up to 57.1 µM; activity, negative = inhibition: at the top concentration
# % is set by controls: 0 for no effect and ±100 for the full control effect.
# Chain of Cytochrome P450 2D6 (Homo sapiens) (P10635 whole entry, looked up): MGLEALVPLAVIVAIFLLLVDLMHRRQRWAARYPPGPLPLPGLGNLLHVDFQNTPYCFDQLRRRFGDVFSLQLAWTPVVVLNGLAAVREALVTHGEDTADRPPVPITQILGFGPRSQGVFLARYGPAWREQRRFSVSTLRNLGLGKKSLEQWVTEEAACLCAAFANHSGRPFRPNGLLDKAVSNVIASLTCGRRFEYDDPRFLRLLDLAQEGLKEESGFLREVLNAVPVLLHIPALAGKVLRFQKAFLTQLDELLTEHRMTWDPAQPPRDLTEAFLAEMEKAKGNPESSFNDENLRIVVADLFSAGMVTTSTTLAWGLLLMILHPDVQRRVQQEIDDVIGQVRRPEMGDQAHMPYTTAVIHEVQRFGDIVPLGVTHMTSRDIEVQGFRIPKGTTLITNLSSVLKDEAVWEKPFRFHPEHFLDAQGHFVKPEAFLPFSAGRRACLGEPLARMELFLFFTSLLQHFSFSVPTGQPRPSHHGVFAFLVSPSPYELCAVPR
SMILES,"activity, negative = inhibition",AC50
O=C(c1cc(-c2ccccc2)nc2ccccc12)N1CCC2(CC1)OCCO2,-2.96%,
N[C@H](Cc1o[nH]c(=O)c1Cl)C(=O)O,,0.158 µM (active)
Cc1ccc(CCN2CC(C(=O)N3CCC4(CC3)OCCO4)CC2=O)cc1 (centres undefined),5.9%,
CC(=O)[C@]1(O)CC[C@@H]2[C@H]3C[C@@H](C)C4=CC(=O)CC[C@@]4(C)[C@H]3[C@@H](O)C[C@]21C,1.26% [at 11.4 µM],
C[C@@]12CC(=O)[C@H]3[C@@H](CCC4=CC(=O)CC[C@]43C)[C@H]1CCC2=O,2.29% [at 25.6 µM],
C[C@@]12CC[C@H](O[C@@H]3O[C@H](CO)[C@@H](O)[C@H](O)[C@@H]3O)C[C@@H]1CC[C@H]1[C@H]2CC[C@@]2(C)[C@@H](C3=CCOC3=O)CC[C@]12O,-0.449% [at 11.4 µM],
O=P(O)(O)c1ccccc1 (tested in a mixture with another compound),15.2% [at 11.4 µM],
O=C(Oc1ccccc1)N1CCC2(CC1)CN(C(c1ccccc1)c1ccccc1)C2,,7.94 µM (active)
C[C@@]12CC[C@@H]3[C@@H](CC[C@H]4C[C@@H](O)CC[C@]43C)[C@H]1CC[C@@H]2c1cc(C(F)(F)F)n[nH]1,-7.84% [at 11.4 µM],
N[C@H](CCl)C(=O)O,4.24%,
CC(C)NP(=O)(NC(C)C)OP(=O)(NC(C)C)NC(C)C,10.5%,
O=C(O)[C@@H](O)[C@@H](O)[C@@H]1[O][Sb][O][C@@H]1CO,12.5% [at 11.4 µM],
COc1cc2c(cc1OC)[C@H](C)NCC2,-5.44% [at 25.6 µM],
N[C@H](C(=O)O)c1cc(=O)[nH]o1,12.8%,
Cc1nc(-c2ccc(-c3ccc(C(=O)N4CCc5cc6c(cc54)C4(CCN(C)CC4)CO6)cc3)c(C)c2)no1,,31.6 µM (active)
CN(CCc1ccc(Cl)c(Cl)c1)[C@H]1CCCC[C@H]1N1CCCC1,,0.00631 µM (active)
C[C@H]1CC[C@@]2(NC1)O[C@@H]1C[C@@H]3[C@@H]4CC=C5C[C@@H](O)CC[C@]5(C)[C@@H]4CC[C@]3(C)[C@H]1[C@@H]2C,7.13% [at 11.4 µM],
Cn1cccc1CNCCc1ccccc1,,2.51 µM (active)
Cc1cc(C(C)(C)C)cc(C)c1CC1=NCCN1,,31.6 µM (active) and 3.98 µM (active)
N[C@@H](Cc1ccccc1)P(=O)(O)O,-3.26% [at 11.4 µM],
N[C@@H](Cn1cc(I)c(=O)[nH]c1=O)C(=O)O,13.8%,
CCC1=C(C[C@H]2NCCc3cc(OC)c(OC)cc32)C[C@H]2c3ccccc3CCN2C1,,0.316 µM (active)
CC(O)(CS(=O)(=O)c1cccc(C(F)(F)F)c1)C(=O)Nc1cccc(C(F)(F)F)c1 (centres undefined),-12.4%,

SMILES,"activity, negative = inhibition",AC50
C[n+]1c(/C=C\c2ccc(O)c3ncccc23)[se]c2ccccc21,,1 µM (active)
CC(C)CN1CC[C@@]2(CCCN(C(=O)Oc3ccccc3)C2)C1,,6.31 µM (active)
CC(=O)OCC1=C(C(=O)[O-])N2C(=O)[C@@H](NC(=O)CCC[C@@H](N)C(=O)[O-])[C@@H]2SC1.[Zn+2],1.63%,
CN1CCc2cc3c(cc2[C@@H]1O)OCO3,,7.94 µM (active)
CCC1(CCSC(=N)N)C(=O)NC(=O)NC1=O,12.5% [at 11.4 µM],
O=C1C[C@@H](c2ccc(O)cc2)Oc2cc(O)cc(O)c21,-8.7% [at 25.6 µM],
c1ccc2c(c1)[I+]c1ccccc1-2,,3.98 µM (active) and 794 nM (active)
O=C(O)CNC(=O)[C@@H](CS)Cc1ccccc1,8.35%,
C[C@@H](N)Cn1ccc2cc(F)c(Cl)cc21,,inactive
C[C@]12CC[C@@H]3C(=CCc4cc(O)ccc43)[C@@H]1CCC2=O,-5.94% [at 25.6 µM],
CC[N+](CC)(CCCNC1=CC(=O)C(NCCC[N+](CC)(CC)Cc2ccccc2)=CC1=O)Cc1ccccc1,-11.7%,
c1cnc(N2CC[C@@]3(CCCNC3)C2)nc1,,7.94 µM (active)
CS(=N)(=O)CC[C@@H](N)C(=O)O (some centres undefined),3.1% [at 25.6 µM],
CCCN(CCC)CCc1cccc2c1CC(=O)N2,,3.16 µM (active)
CC1(C)CCC2=C(O1)c1ccccc1C(=O)C2=O,,15.8 µM (active)
COCCNC(=S)N1C2CCC1CC(NC(=O)NC13CC4CC(CC(C4)C1)C3)C2 (centres undefined),5.78%,
Cc1cc(C)cc(C(=O)OC2C[C@H]3CC[C@@H](C2)N3C)c1 (some centres undefined),,0.251 µM (active)
COc1ccc2[nH]cc(CCN)c2c1,-16.5%,
CC(C)C(=O)N1C2CCC1CC(O)(c1ccc(F)cc1)C2 (centres undefined),-8.02%,
CS(=O)c1ccc(-c2nc(-c3ccc(F)cc3)c(-c3ccncc3)[nH]2)cc1 (centres undefined),8.63%,
Cn1c(=O)c2[nH]cnc2n(C)c1=O.[CH2-][C@H](Cc1cccc2cc(C(=O)O)c(=O)oc12)OC.[Hg].[OH-],10.9% [at 11.4 µM],
CN1[C@@H]2CC[C@H]1CC(OC(=O)c1cc(Cl)cc(Cl)c1)C2 (some centres undefined),,0.00794 µM (active)
CC1(C)[C@@H]2CC[C@]1(C)CN(CCC[N+](C)(C)C)C2,2.02% [at 11.4 µM],

SMILES,"activity, negative = inhibition",AC50
CN(C)[C@@H]1C(=O)C(C(N)=O)=C(O)[C@]2(O)C(=O)C3=C(O)c4c(O)cccc4[C@](C)(O)[C@H]3C[C@@H]12,-6.07% [at 11.4 µM],
COc1ccc(-n2nc(C(F)(F)F)cc2-c2ccc(Cl)cc2)cc1,0.773%,
C1CCc2nnnn2CC1,-0.778% [at 25.6 µM],
CCNC(=O)[C@@H]1O[C@@H](n2cnc3c(N)ncnc32)[C@H](O)[C@H]1O,1.61%,
CC[C@@H](C)[C@H]1O[C@]2(CC[C@@H]1C)C[C@@H]1C[C@H](C/C=C(/C)[C@H](O[C@@H]3C[C@H](OC)[C@H](O[C@@H]4C[C@H](OC)[C@@H](O)[C@H](C)O4)[C@H](C)O3)[C@@H](C)/C=C\C=C3CO[C@@H]4[C@H](O)C(C)=C[C@@H](C(=O)O1)[C@]34O)O2 (tested in a mixture with another compound),5.21%,
CC[C@@H](CO)Nc1nc(NCc2ccccc2)c2ncn(C(C)C)c2n1,,31.6 µM (active)
CNC[C@H](O)c1ccc(O)cc1,2.97% [at 25.6 µM],
C[C@@H](Cc1ccc(OCC(=O)O)cc1)NC[C@H](O)c1cccc(Cl)c1,,25.1 µM (active)
CN1C(=O)C(=Cc2ccc(N3CCCCC3)o2)C(=O)N(C)C1=S,1.93%,
NO,1.31%,
CCCn1c(=O)c2[nH]c(C3CCCC3)nc2n(CCCOC(=O)c2ccc(S(=O)(=O)F)cc2)c1=O,-2.07%,
NC[C@H](CC(=O)O)c1ccc(Cl)cc1,,0.794 µM (active)
CC(C)c1ccc(C(c2c(O)c3ccccc3oc2=O)c2c(O)c3ccccc3oc2=O)cc1,2.43% [at 11.4 µM],
COC(=O)Nc1nc2ccc(C(=O)c3cccs3)cc2[nH]1,-5.24% [at 25.6 µM],
O=C(CNS(=O)(=O)c1cccs1)N1CCC2(CC1)OCCO2,-6.61%,
NS(=O)(=O)c1cc([C@@]2(O)NC(=O)c3ccccc32)ccc1Cl,4.03% [at 25.6 µM],
N[C@@H](CSC1c2ccccc2-c2ccccc21)C(=O)O,-14.3% [at 11.4 µM],
O=c1[nH]cnc2[nH]cc(CN3CCCCC3)c12,7.9% [at 11.4 µM],
O=C1N[C@@]2(CN3CCC2CC3)C(=O)N1CN(Cc1ccccc1)c1ccccc1,2.51% [at 11.4 µM],
CC(C)CN1CC2(CCN(C(=O)c3ccncc3)CC2)C1,,3.98 µM (active)
COc1ccc(C[C@@H](N)c2ccc(OC)cc2)cc1,,0.631 µM (active)
O=C1CN=C(c2cccs2)c2c(sc3c2CCCC3)N1,,1 µM (active)
O=C(Nc1cccc(F)c1)N1CC2(CCN(C(=O)Oc3ccccc3)CC2)C1,-4.33%,

SMILES,"activity, negative = inhibition",AC50
CCCc1cc2c(n1CCO)C(C)C1CN(C(=O)c3ccccc3)C(C)(C(=O)OC)C21 (centres undefined),-9.47%,
C=CCn1c(O)c(C(C)=NCCCN2CCOCC2)c(=O)[nH]c1=O,-29.6%,
O=C(c1ccccc1F)c1cn(Cc2ccccc2)c2ccccc12,-20.1%,
COc1ccn(C)c(=O)c1C#N,-5.47% [at 25.6 µM],
CC(C)CNCCc1ccccn1,-13.8% [at 11.4 µM],
COC(=O)C1(C)C=C2C(=C(C)C(=O)C2C)CN1 (centres undefined),-5.73%,
O=C(C[C@H](c1ccccc1)c1c(O)c2ccccc2oc1=O)c1ccccc1,12.6% [at 11.4 µM],
C[Se]C[C@@H](N)C(=O)O,,inactive
CN1[C@@H]2CC[C@H]1CC(NC(=O)c1nn(C)c3ccccc13)C2 (some centres undefined),-2.33%,
N[C@@H](Cc1cc(Br)c(O)c(Br)c1)C(=O)O,10.2% [at 11.4 µM],
CCCCn1c(N)c(C(=O)NCc2cccs2)c2nc3ccccc3nc21,,20 µM (active)
COC(=O)[C@H]1C(=O)c2ccccc2O[C@@](C(=O)OC)(c2ccccc2)[C@@H]1c1ccccc1,11.5% [at 11.4 µM],
Cc1ccc(-c2nc3ccccc3c(=O)n2-c2ncccc2C)cc1,-10.4%,
Clc1cnc(Oc2ccc(Oc3ncc(Cl)cc3Cl)cc2)c(Cl)c1,-6.42%,
C=C1[C@@H]2CC[C@H]3[C@@]4(C)C[C@@H](O[C@@H]5O[C@H](CO)[C@H](OS(=O)(=O)O)[C@@H](OS(=O)(=O)O)[C@@H]5OC(=O)CC(C)C)C[C@@H](C(=O)O)[C@H]4CC[C@@]3(C2)[C@H]1O,3.19% [at 25.6 µM],
CC1=NN(c2ccc(S(=O)(=O)O)cc2C)C(=[OH+])[C@H]1N=Nc1cc(S(=O)(=O)O)ccc1C(=O)O.O.[Cr],-4.46% [at 11.4 µM],
C[C@]12CC[C@@H]3[C@H](CCC4=CC(=O)CC[C@]43C)[C@]1(O)CC[C@@]2(O)C(=O)CO,16.3% [at 11.4 µM],
C[C@@H]1O[C@@H](O[C@H]2C[C@@H](O)[C@@]3(CO)[C@H]4[C@H](O)C[C@]5(C)[C@@H](C6=CC(=O)OC6)CC[C@]5(O)[C@H]4CC[C@@]3(O)C2)[C@@H](O)[C@H](O)[C@H]1O,-4.25% [at 11.4 µM],
CN(C)[C@@H]1C(=O)C(C(N)=O)=C(O)[C@]2(O)C(=O)C3=C(O)c4c(O)cccc4[C@@](C)(O)[C@H]3[C@H](O)[C@@H]12,0.652% [at 25.6 µM],
CN1C(=O)C(=Cc2ccccc2Oc2ccc(Cl)c(F)c2)C(=O)N(C)C1=O,16.1%,

# Source: PubChem BioAssay AID1851 (National Center for Advancing Translational Sciences (NCATS), 2009)
